Bioassay records deposited in PubChem BioAssay by The Scripps Research Institute Molecular Screening Center.
The list is not random: actives were taken first. Their share in the collection is about 3.1%.
PAFAH2 inh – PAFAH2 (human) inhibition | recombinant PAFAH2, FP-rhodamine activity probe, fluorescence polarization | inhibition, % at 3.39 µM | 0.99% of 340,000 active | AID 492956;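 active means inhibition above the mean over all tested compounds plus 3 SD, cut at about 30% in these data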;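 further: inhibitors block probe labeling of enzyme so polarization drops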
Rin1-Abl PPI inh – blocks binding of human Rin1 to Abl; P00519+Q13671; TR-FRET Rin1/Abl binding, biochemical; inhibition, % at 7.35 µM; 0.4% of 360,000 active; in the data active means inhibition above about 5%, passing the limit was not always enough
PAFAH1B2 inh – PAFAH1B2 (human) inhibition | 1.2% of 340,000 active | inhibition, % at 3.39 µM | AID 492953 | P68402 | recombinant PAFAH1B2, FP-rhodamine activity probe, fluorescence polarization;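 active means inhibition above the mean of all tested compounds plus 3 SD, cut at about 24% in these data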
E coli Lon inh – inhibits E. coli Lon protease; P0A9M0; 0.42% of 360,000 active; inhibition, % at 7.94 µM; purified E. coli Lon protease, fluorescence polarization; in the data active means inhibition above about 13%, passing the limit was not always enough
pPAFAH FP inh – pPAFAH (human) enzyme inhibition; Q13093; recombinant pPAFAH, FP-rhodamine probe fluorescence polarization; inhibition, % at 3.39 µM; 1.5% of 330,000 active; AID 463082;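 active means inhibition above the mean inhibition across the screen plus 3 SD, cut at about 25% in these data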;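 further: inhibitors block binding of the rhodamine activity-based probe so polarization drops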
Target sequence (Q13093 whole entry, looked up): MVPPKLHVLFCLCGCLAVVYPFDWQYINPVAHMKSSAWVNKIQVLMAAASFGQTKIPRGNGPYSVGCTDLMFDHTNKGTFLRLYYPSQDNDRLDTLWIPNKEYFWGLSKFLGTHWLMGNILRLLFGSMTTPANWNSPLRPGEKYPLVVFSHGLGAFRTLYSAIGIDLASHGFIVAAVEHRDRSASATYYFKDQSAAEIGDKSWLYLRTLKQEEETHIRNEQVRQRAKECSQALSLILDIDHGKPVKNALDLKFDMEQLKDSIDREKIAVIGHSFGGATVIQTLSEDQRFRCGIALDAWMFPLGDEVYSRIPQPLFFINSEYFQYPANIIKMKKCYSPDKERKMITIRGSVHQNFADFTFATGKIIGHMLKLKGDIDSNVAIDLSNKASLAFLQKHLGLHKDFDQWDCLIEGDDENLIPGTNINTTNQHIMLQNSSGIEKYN
PAFAH1B3 inh – blocks human PAF acetylhydrolase 1B catalytic subunit 3 | inhibition, % at 3.39 µM | recombinant PAFAH1B3, FP-rhodamine probe, fluorescence polarization | 0.28% of 340,000 active | Q15102;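 active means inhibition above the screen-wide average of all tested compounds plus 3 SD, cut at about 25% in these data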
PAFAH2 FP conf – PAFAH2 (human) inhibition, confirmed. AID 493030. recombinant PAFAH2, FP-rhodamine activity probe, fluorescence polarization. 65% of 2,300 active. shares compounds with PAFAH2 inh. inhibition, % at 3.39 µM;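 active means mean inhibition over three repeats above a set limit taken from the earlier primary screen, cut at about 30% in these data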;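 further: inhibitor blocks binding of rhodamine activity probe so polarization falls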
Of the large screens only hits and unclear results are named; the others gave an inactive call (follow-up assays come after a bar, where shown).

COc1ccc(Cn2c(=S)[nH]c3ccccc3c2=O)cc1	none
O=C(COC(=O)C1CCCCC1)Nc1cccc(Br)c1	PAFAH2 inh 77 | PAFAH2 FP conf 71
CC1(C(=O)NS(=O)(=O)c2cccs2)CCN1C(=O)CC1CCCC1 (configuration not stated)	none (no result: PAFAH2 inh, PAFAH1B2 inh, pPAFAH FP inh, PAFAH1B3 inh)
COc1ccc(S(=O)(=O)N(C)CC(=O)NCCCN2CCOCC2)cc1C	none (no result: pPAFAH FP inh)
CC1O[C@@H](OCC2O[C@@H](Oc3cc(O)c4c(c3)OC(c3ccc(O)cc3)CC4=O)[C@H](O)[C@@H](O)[C@@H]2O)[C@H](O)[C@H](O)[C@H]1O (some centres not stated)	none
Cc1ccccc1OCCOc1cccc(/C=N/NC(=O)Cc2nnc(N)s2)c1	PAFAH2 inh 32.8 | PAFAH2 FP conf inactive
OCCN(Cc1ccccn1)Cc1ccccn1	none (no result: PAFAH2 inh, PAFAH1B2 inh, pPAFAH FP inh, PAFAH1B3 inh)
CC(=O)c1cccc(NC(=O)C2Cc3c(-c4ccc(Cl)cc4)ccnc3O2)c1 (configuration not stated)	none (no result: PAFAH2 inh, PAFAH1B2 inh, pPAFAH FP inh, PAFAH1B3 inh)
Cc1cc(C(=O)OCC(=O)Nc2ccc(F)c(F)c2F)c(C)o1	PAFAH2 inh 52 | PAFAH2 FP conf 50
CCCCNC(=O)c1ccc(Cc2cn(C)c3ccccc23)nc1	none (no result: PAFAH2 inh, PAFAH1B2 inh, pPAFAH FP inh, PAFAH1B3 inh)
Cc1ccc(/C=C(\C#N)C(=O)Nc2cccc(C)n2)cc1	none
N#C/C(=C\c1ccc(N2CCOCC2)o1)C(=O)NCC1CCCO1 (configuration not stated)	none
Cc1ccc(NC(=O)Cn2ccc([N+](=O)[O-])n2)cc1C	none
CCN(CC)S(=O)(=O)c1cccc(-n2c(O)c(C=Nc3ccccc3C(=O)O)c3ccccc3c2=O)c1	PAFAH2 inh 89 | PAFAH2 FP conf 73
CC(OC(=O)C1CC1C)C(=O)Nc1ccc(Cl)cn1 (configuration not stated)	none (no result: pPAFAH FP inh)
CCN(C(=O)COC(=O)c1ccc(F)c(S(=O)(=O)N2CCOCC2)c1)C1CCS(=O)(=O)C1 (configuration not stated)	none
CCOc1ccc(C(=O)OCC(=O)NC2CCCC2)cc1OCC	PAFAH2 inh 84 | PAFAH2 FP conf 82
CC(=O)OCC1=C(C(=O)O)N2C(=O)C(NC(=O)c3ccc(COc4c(C)cccc4Cl)o3)C2SC1 (configuration not stated)	PAFAH2 inh 43 | PAFAH2 FP conf 41
Cc1ccc(C(=O)OCC(=O)Nc2ccc(F)c(Cl)c2)o1	PAFAH2 inh 85 | PAFAH2 FP conf 75
O=C(Nc1ccsc1C(=O)O)c1ccc(Cl)cc1	PAFAH2 inh 31 | PAFAH2 FP conf inactive
O=C(NNC(=O)C(c1ccccc1)c1ccccc1)c1ccccc1O	none (no result: PAFAH2 inh, PAFAH1B2 inh, pPAFAH FP inh, PAFAH1B3 inh)
O=C(COC(=O)c1ccco1)Nc1ccc2c(c1)OCCO2	PAFAH2 inh 51 | PAFAH2 FP conf 37
COc1ccc(/C=C/C(=O)ONC2=NCCCCC2)cc1OC	PAFAH2 inh 51 | PAFAH2 FP conf 44
CCS(=O)(=O)c1ccc(O)c(NC(=O)COc2ccccc2)c1	PAFAH2 inh 48 | PAFAH2 FP conf 44
COc1ccc(NC(=S)Nc2ccccc2)c(OC)c1	PAFAH2 inh 164 | PAFAH2 FP conf inactive
C/C=C/C(=O)OCC(=O)Nc1ccc(OC)c(Cl)c1	PAFAH2 inh 39 | PAFAH2 FP conf inactive
O=C(c1ccccc1)N1CCN(c2ccc([N+](=O)[O-])c(NCC3CCCO3)c2)CC1 (configuration not stated)	none
Cc1nn(C)c(C)c1CCC(=O)N1CCCC(N2CCN(c3ccc(F)cc3)CC2)C1 (configuration not stated)	none
CCCn1c(SCC(=O)N2CCCC2=O)nc2ccccc2c1=O	none (no result: pPAFAH FP inh)
CS(=O)(=O)c1ccc(-c2csc(C(O)c3cccc(Cl)c3)n2)cc1 (configuration not stated)	none (no result: PAFAH2 inh, PAFAH1B2 inh, pPAFAH FP inh, PAFAH1B3 inh)
O=C1C(=C(c2ccccc2)c2ccccc2)Nc2ccccc21	none
O=C(Nc1ccc(F)cc1Cl)c1ccc2c(=O)n3c(nc2c1)CCC3	none
Cc1ccc(C(=O)OCC(=O)NC2CCCCCC2)c(C)c1	PAFAH2 inh 86 (no result: pPAFAH FP inh) | PAFAH2 FP conf 78
O=C(NN(Cc1ccccc1)Cc1ccccc1)c1ccccc1	none (no result: pPAFAH FP inh)
